High-throughput results as filed in PubChem BioAssay.
DT40 TDP1 CPT – qHTS for Inhibitors of human tyrosyl-DNA phosphodiesterase 1 (TDP1): qHTS in cells in presence of CPT; chicken DT40 Tdp1-/-;hTDP1 cells + 20 nM CPT, ATP luminescence, 48 h; Potency, µM (top dose mostly 46.2 µM), for the others: at the top dose activity change, negative = growth inhibition, hits mostly inhibitors; 12% of 420,000 active; AID 686979, 2013; also: nearly all actives have a fitted effect of over 55% in size
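Chicken DT40 Tdp1-/- cells complemented with human TDP1, 400 cells/well, exposed to compounds plus 20 nM camptothecin for at least 48 h at 37 C; viability read as ATP content by CellTiter-Glo luminescence.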
VP16 counter – VP16 counterscreen qHTS for inhibitors of ROR gamma transcriptional activity. Potency, µM (series often up to 53.6 µM), for the others: top-dose activity, negative = inhibition, usual class: inhibitors. Drosophila S2 Gal4-VP16 UAS-luciferase, luminescence, 20 h. 3.5% of 310,000 active. AID 2546, 2010;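 also: Gal4-VP16 expression switched on by copper sulfate through the metallothionein promoter; nearly all actives have a fitted effect of over 50% in size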
12-LOX inh – Primary qHTS assay for inhibitors of human arachidonate 12S-lipoxygenase (ALOX12): Round 2 | Polyunsaturated fatty acid lipoxygenase ALOX12 (Homo sapiens), P18054 | Potency, µM (top dose mostly 108 µM), without a hit: top-dose activity change, negative = inhibition, hits mostly inhibitors | purified 12hLO, xylenol orange hydroperoxide absorbance | AID 1671190, 2021 | 1.1% of 580,000 active
Target sequence (P18054 whole entry, looked up): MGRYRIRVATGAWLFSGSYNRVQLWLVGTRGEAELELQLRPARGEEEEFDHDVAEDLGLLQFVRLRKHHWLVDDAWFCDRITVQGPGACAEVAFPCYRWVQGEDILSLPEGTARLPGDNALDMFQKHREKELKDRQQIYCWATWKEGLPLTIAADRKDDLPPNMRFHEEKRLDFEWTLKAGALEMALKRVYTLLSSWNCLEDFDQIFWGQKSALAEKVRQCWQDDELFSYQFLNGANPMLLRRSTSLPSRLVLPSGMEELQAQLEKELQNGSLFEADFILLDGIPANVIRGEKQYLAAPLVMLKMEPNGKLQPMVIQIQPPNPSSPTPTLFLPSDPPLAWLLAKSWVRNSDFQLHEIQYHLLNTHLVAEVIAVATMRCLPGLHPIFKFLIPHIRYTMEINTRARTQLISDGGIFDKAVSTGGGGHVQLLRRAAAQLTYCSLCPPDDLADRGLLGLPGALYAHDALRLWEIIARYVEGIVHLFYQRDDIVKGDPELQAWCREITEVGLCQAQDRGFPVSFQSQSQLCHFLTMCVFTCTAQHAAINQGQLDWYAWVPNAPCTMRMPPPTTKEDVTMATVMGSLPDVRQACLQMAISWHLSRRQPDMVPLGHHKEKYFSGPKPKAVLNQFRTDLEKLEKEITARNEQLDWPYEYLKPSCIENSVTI
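Purified human 12hLO (150 nM final) in 25 mM Hepes, 0.01% Triton X-100, pH 7.0 was preincubated 15 min at room temperature with compound. Then 40 uM arachidonic acid was added, 30 min. Hydroperoxide was read by Fe-XO absorbance ratio 573/405 nm.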
ELG1 repair inh – qHTS screen for small molecules that inhibit ELG1-dependent DNA repair in human embryonic kidney (HEK293T) cells expressing luciferase-tagged ELG1 | AID 504467, 2011 | 2.3% of 330,000 active | HEK293T ELG1-luciferase reporter, luminescence, 16 h; DNA damage induced by 5-fluorouridine | Potency, µM (titrated, usually from 46.1 µM), for inactives: at the top dose activity change, negative = inhibition, usual class: inhibitors; also: nearly all actives have a fitted effect of over 55% in size
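Reporter activity after DNA damage by 5-fluorouridine is monitored. Compound-treated cells incubate 16 hr at 37 °C, then ONE-Glo is added for 30 min before luminescence reading.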
RORg inh – qHTS for inhibitors of ROR gamma transcriptional activity | Nuclear receptor ROR-gamma (Mus musculus), P51450 | 5.4% of 310,000 active | Potency, µM (doses to about 53.6 µM), for inactives: at the highest dose activity change, negative = inhibition, actives largely listed as inhibitors | Drosophila S2 Gal4-RORgamma UAS-luciferase reporter, 20 h | AID 2551, 2010; also: nearly all actives have a fitted effect of over 60% in size
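Drosophila Schneider cells stably carrying a metallothionein-driven Gal4 DBD–ROR gamma fusion and a UAS-Photinus luciferase reporter were exposed to compound for 1 hr, then induced with copper sulfate (700 uM final) for 20 hr at ambient temperature before luminescence reading.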
TDP1 cell noCPT – qHTS for Inhibitors of human tyrosyl-DNA phosphodiesterase 1 (TDP1): qHTS in cells in absence of CPT; DT40 Tdp1-/- hTDP1 cells, no CPT, ATP luminescence, 48 h; Potency, µM (top dose mostly 46.2 µM), for the others: at the top dose activity change, negative = growth inhibition, hits mostly inhibitors; 15% of 420,000 active; AID 686978, 2013; also: nearly all actives have a fitted effect of over 55% in size
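Chicken DT40 Tdp1-/- cells complemented with human TDP1, screened without camptothecin (DMSO vehicle only), 400 cells/well. Compounds pin-transferred, cells incubated at 37 °C for at least 48 hr. Growth read as ATP-dependent luminescence (CellTiter-Glo, 30 min at RT).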
Numbers without * were called inactive; i = inactive; ? = inconclusive; . = not tested or not shown; [ ] = another dose, or the depositor's remark. Only some compounds are listed: those with a hit (about 15% of all), similar ones and a draw of the others. Calls follow the shape of the dose curve; as a rule, active = well fitted curve in the direction sought with a large enough effect; inconclusive = small, poorly fitted or top-dose-only effect, or another doubt; inactive = no such curve, though single readings can be large; an effect the other way counts as inactive or inconclusive. % is scaled to controls: 0 for no effect and ±100 for the full control effect; potency is read from the fitted curve at half-maximal effect.

SMILES	DT40 TDP1 CPT	VP16 counter	12-LOX inh	ELG1 repair inh	RORg inh	TDP1 cell noCPT
COc1ccc(CN2CCC(C(=O)Nc3ccc(Oc4cccnc4)cc3)CC2)cc1	?	-13.4%	-6.9%	-3.1%	2.6%	-10.6%
O=C(O)c1cc(O)c2c(c1)[C@@H]([C@H]1c3cc(C(=O)O)cc(O)c3C(=O)c3c(O[C@@H]4O[C@H](CO)[C@@H](O)[C@H](O)[C@H]4O)cccc31)c1cccc(OC3O[C@H](CO)[C@@H](O)[C@H](O)[C@H]3O)c1C2=O (stereo not given in full)	?	.	50.1µM*	-9.3%	.	?
Cc1ccccc1NC(=O)c1cccc(N2C(=O)C3C4CC(C(Br)C4Br)C3C2=O)c1 (stereo not given)	-1.2%	4.3%	-8.2%	-1.5%	0.2%	1.5%
COc1ccc(CN2CC3(C2)C(=O)N(Cc2ccc(C)o2)C(=O)[C@@H]2C[C@@H](O)CN23)c2ccccc12	.	.	-1.9%	.	.	.
COc1cccc(OC)c1C(=O)Oc1ccc2c(c1)O/C(=C\c1ccncc1)C2=O	18.4µM*	?	-14.1%	23.1µM*	?	11.6µM*
COc1cccc2cc(-c3nnc(-c4ccccc4)o3)c(=O)oc12	0.8%	?	-11.9%	?	1.26µM*	-16.9%
COc1ccc(C(=O)N/N=c2\oc3ccccc3cc2C(=O)NCc2ccccc2)cc1	16.4µM*	?	-3.3%	10.3µM*	?	14.6µM*
CC(=O)N1CCn2cc(C(=O)NCc3ccc(Cl)nc3)nc2C1	.	.	1.0%[6.33 µM]	.	.	.
Cc1nccn1CC(=O)N[C@@H]1CN(Cc2ccccn2)C[C@H]1CN(C)C	.	.	122.4%	.	.	.
Cc1nc2c(c(SCC(=O)Nc3ccccc3C(F)(F)F)n1)CCC2	?	.	-15.5%	.	.	20.6µM*
O=C(C[C@@H]1C[C@@H]2c3cc(NS(=O)(=O)c4ccc(F)cc4)ccc3O[C@@H]2[C@@H](CO)O1)NC1CCCCC1	?	.	?	.	.	18.4µM*
C/C(=N/OC(=O)c1ccc(-c2cc(Cl)ccc2Cl)o1)c1ccccc1	.	.	-3.7%	.	.	.
COc1ccc(-c2sc3cc(OC)c(OC)cc3c2C#CCO)cc1	18.4µM*	.	-90.4%	?	.	?
COc1ccc(-c2cc3n(n2)C(C(=O)Nc2ccccc2F)CC(=O)N3)cc1OC (stereo not given)	.	.	2.6%	.	.	.
Fc1ccc(Cn2cnc3ccccc32)cc1	-27.7%	22.5%	0.0%	-1.6%	-33.7%	-34.0%
Cc1cccc(-n2c(O)c(C=Nc3ccc4c(c3)OCO4)c3ccccc3c2=O)n1	?	-1.0%	0.0%	?	35.1%	?
O=C1NC2(CCN([S+](=O)([O-])c3cccc(C(F)(F)F)c3)CC2)Oc2ccccc21	.	.	35.9%	.	.	.
Cc1nc(NCc2ccccn2)c2ccccc2n1	13µM*	?	?	?	21.1%	10.3µM*
Cc1cccc(C)c1NC(=O)C(c1ccc(-c2ccccc2)cc1)n1c(=O)c(-c2ccco2)nc2ccccc21 (stereo not given)	?	.	12.6µM*	.	.	?
CC(=O)c1cc(Cl)cc(Cl)c1OCC(=O)N1CCN(C(=O)c2ccco2)CC1	.	.	-21.4%	.	.	.
COc1ccc(CCNCc2c(C(=O)O)c(C)n(Cc3ccccc3C)c2C)c(OC)c1	?	.	-22.9%	.	.	18.4µM*
CC(C)CNC[C@H]1O[C@H](Cc2cc(CN3CCOCC3)on2)CC[C@@H]1O	.	.	17.6%[176 µM]	.	.	.
COc1ccc(C(=O)Nc2ccccc2-c2nc3ccccc3s2)c(OC)c1	18.4µM*	.	8.0%	.	.	16.4µM*
O=C(CN1CCCC1c1nc2ccccc2s1)NC(=O)Nc1ccc2c(c1)OCO2 (stereo not given)	.	.	-15.4%	.	.	.
C/C(=N\NC(=O)c1c(Cl)cnn1C)c1ccc(NC(=O)c2ccncc2)cc1	?	29.1%	-2.2%	-27.8%	-8.6%	20.6µM*
SMILES	DT40 TDP1 CPT	VP16 counter	12-LOX inh	ELG1 repair inh	RORg inh	TDP1 cell noCPT
CCCN(Cc1cccs1)C(=O)Nc1cc(Cl)ccc1OC	.	.	-0.6%	.	.	.
Cc1ccc(S(=O)(=O)CC(=O)Nc2nc(-c3ccccc3)cs2)cc1	-17.5%	0.9%	0.0%	?	5.3%	20.6µM*
Cc1ccccc1OCC(=O)NC(C)c1ccccc1 (stereo not given)	?	12.7%	17.7%	?	-9.3%	?
CCCS(=O)(=O)c1nc(S(=O)(=O)c2ccc(C)cc2)c(NCC(C)C)s1	?	.	-12.9%	.	.	20.6µM*
CCOC(=O)[C@H]1[C@H]2COc3ccc(Br)cc3[C@@H]2N2C(=O)c3cc(Br)ccc3NC(=O)[C@@]12C	?	.	4.0%	-24.3%	.	18.4µM*
COC(=O)c1ccc(CNC(=O)C2CCC(=O)N(CCCc3ccccc3)C2)cc1 (stereo not given)	13µM*	-0.3%	9.1%	-14.1%	12.8%	?
CNC(=O)/C=C1\NC(C)(C)Cc2ccccc21	-1.6%	1.3%	-12.3%	2.9%	-0.1%	-16.1%
COc1ccc(-c2c(C)nn3c(N)c(-c4ccccc4)cnc23)cc1OC	5.8µM*	-3.1%	24.8%	-15.6%	36.7%	6.51µM*
COC(=O)/C(=C/c1c[nH]c2ccccc12)[N+](=O)[O-]	-20.7%	20µM*	?	?	?	-16.0%
COC(=O)c1ccc(COC(=O)c2c3c(nc4ccccc24)CCC3)o1	.	.	2.9%	.	.	.
CN(C)S(=O)(=O)N1CCCC(C(=O)c2ccc(-c3ccccc3)c(F)c2)C1 (stereo not given)	16.4µM*	?	8.6%	?	?	14.6µM*
C=C1CCN([C@@H](CC(C)C)C(=O)NCc2ccc(Cl)cc2)S(=O)(=O)c2ccccc21	?	.	-13.2%	.	.	?
O=C(Nc1ccccc1)C(c1ccccc1)c1ccccc1	-2.5%	-14.4%	-44.7%	4.5%	-20.4%	-27.3%
O=C1NC(=O)C(=Cc2ccc(Cl)cc2Cl)S1	?	.	39.8µM*	.	.	?
COCCCn1c(=S)[nH]c2c(sc3ccccc32)c1=O	0.8%	?	?	24.8%	1.26µM*	-1.8%
O=C(Nc1ccccn1)c1c(O)c2cccc3c2n(c1=O)CCC3	14.6µM*	-8.6%	i	?	-5.4%	14.6µM*
Cc1ccc(NC(=S)NCC2CCN(C(C)c3ccccc3)C2)cc1 (stereo not given)	20.6µM*	?	?	6.0%	?	16.4µM*
Cc1noc([C@@H]2CN(C(=O)c3cccc4[nH]ccc34)C[C@H]2CO)n1	.	.	3.9%	.	.	.
C/C(=N/Nc1ccccc1[N+](=O)[O-])c1ccc([N+](=O)[O-])cc1	-8.2%	-1.1%	0.0%	14.3%	6.7%	?
